The full ranking holds about 8,300 sequences; the median of “log2 fold change of degron read counts, EGFP-low vs EGFP+ sorted cells (limma voom), compound-induced degradation” is about -1.1, and the highest 2% start at about 3.2. Many of the other results were omitted from the sample, so the highest values are more common in it than they were.
T1: CRBN, Q96SW2
T1 chain: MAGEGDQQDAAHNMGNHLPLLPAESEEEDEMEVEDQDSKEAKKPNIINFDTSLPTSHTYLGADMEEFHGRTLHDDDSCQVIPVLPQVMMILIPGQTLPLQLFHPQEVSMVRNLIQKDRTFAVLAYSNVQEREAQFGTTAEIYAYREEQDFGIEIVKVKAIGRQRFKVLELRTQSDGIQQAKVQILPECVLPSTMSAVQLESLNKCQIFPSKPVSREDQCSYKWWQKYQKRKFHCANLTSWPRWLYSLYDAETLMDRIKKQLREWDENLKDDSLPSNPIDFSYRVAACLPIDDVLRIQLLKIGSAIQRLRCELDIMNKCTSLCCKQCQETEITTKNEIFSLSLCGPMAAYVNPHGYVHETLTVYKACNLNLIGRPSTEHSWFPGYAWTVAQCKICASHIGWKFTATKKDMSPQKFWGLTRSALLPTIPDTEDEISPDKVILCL


Biological target: T1, CRBN, Q96SW2
Assay: log2 fold change of degron read counts, EGFP-low vs EGFP+ sorted cells (limma voom), compound-induced degradation; higher = more compound-induced degradation of the degron-EGFP fusion; degrons are variants of IKZF1/3 zinc finger 2; compound dose not given here
Details: Jurkat, 18 h
[1] = compound: compound 19 (5-tert-butyl-thalidomide)
[2] = compound: compound 22 (5-morpholino-thalidomide)
[3] = compound: compound 33 (diphenyl IMiD analogue)
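Note: pooled lentiviral library of zinc finger degron-EGFP fusions in mCherry-positive Jurkat cells, FACS-sorted after compound exposure, with degron abundance counted by next-generation sequencing.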

Sequence | log2 fold change of degron read counts [1] | log2 fold change of degron read counts [2] | log2 fold change of degron read counts [3] | log2 fold change of degron read counts (compound: thalidomide)
FCCDVCGACFTQKGNLLRHIKL [46F_47C_49D_50V_52G_53A_54C_55F_67L_, Q9UKT9] | 0.633 | 0.299 | 1.47 | -0.594
FWCNQCGAKFTQKGNLLRHIKL [46F_47W_49N_50Q_52G_53A_54K_55F_67L_, Q9UKT9] | 0.0883 | 0.432 | -1.2 | -1.53
FTCNQCGRLFTQKGNLLRHIKL [46F_47T_49N_50Q_52G_53R_54L_55F_67L_, Q9UKT9] | -2.58 | -2.81 | -3.15 | -2.31
FYCPICGRVFTQKGNLLRHIKL [46F_47Y_49P_50I_52G_53R_54V_55F_67L_, Q9UKT9] | -0.29 | -0.155 | 0.579 | -1.3
FWCNQCGRTFTQKGNLLRHIKL [46F_47W_49N_50Q_52G_53R_54T_55F_67L_, Q9UKT9] | -1.55 | -1.36 | -1.37 | -1.45
FVCDQCGAPFTQKGNLLRHIKL [46F_47V_49D_50Q_52G_53A_54P_55F_67L_, Q9UKT9] | -1.33 | 0.669 | -0.689 | -0.0169
FICPICGRVFTQKGNLLRHIKL [46F_47I_49P_50I_52G_53R_54V_55F_67L_, Q9UKT9] | -1.47 | -0.445 | 0.321 | 0.637
FGCPICGAWFTQKGNLLRHIKL [46F_47G_49P_50I_52G_53A_54W_55F_67L_, Q9UKT9] | 1.54 | -0.463 | 1.47 | -0.0772
FCCEICGRVFTQKGNLLRHIKL [46F_47C_49E_50I_52G_53R_54V_55F_67L_, Q9UKT9] | -1.06 | -1.44 | -0.0327 | -0.334
FWCEICGASFTQKGNLLRHIKL [46F_47W_49E_50I_52G_53A_54S_55F_67L_, Q9UKT9] | 3.83 | 3.81 | 2.56 | 1.42
FRCEICGASFTQKGNLLRHIKL [46F_47R_49E_50I_52G_53A_54S_55F_67L_, Q9UKT9] | 2.38 | 1.52 | 2.01 | 2.12
FFCEICGASFTQKGNLLRHIKL [46F_47F_49E_50I_52G_53A_54S_55F_67L_, Q9UKT9] | 3.6 | 3.72 | 2.31 | 1.63
FNCEICGASFTQKGNLLRHIKL [46F_47N_49E_50I_52G_53A_54S_55F_67L_, Q9UKT9] | 3.43 | 1.63 | 0.778 | 0.457
FLCEICGASFTQKGNLLRHIKL [46F_47L_49E_50I_52G_53A_54S_55F_67L_, Q9UKT9] | 1.8 | -0.0236 | 1.14 | 1.42
FECEICGASFTQKGNLLRHIKL [46F_47E_49E_50I_52G_53A_54S_55F_67L_, Q9UKT9] | 2.12 | -0.516 | 1.74 | 2.43
FICEICGASFTQKGNLLRHIKL [46F_47I_49E_50I_52G_53A_54S_55F_67L_, Q9UKT9] | 0.541 | 2.73 | 2.39 | 2.95
FTCEICGASFTQKGNLLRHIKL [46F_47T_49E_50I_52G_53A_54S_55F_67L_, Q9UKT9] | 2.27 | 3.03 | 2.5 | 3
FVCEICGASFTQKGNLLRHIKL [46F_47V_49E_50I_52G_53A_54S_55F_67L_, Q9UKT9] | 1.36 | 2.28 | 1.92 | 3
FFCEICGHSFTQKGNLLRHIKL [46F_47F_49E_50I_52G_53H_54S_55F_67L_, Q9UKT9] | -2.6 | -2.19 | -2.73 | -2.65
FACEICGASFTQKGNLLRHIKL [46F_47A_49E_50I_52G_53A_54S_55F_67L_, Q9UKT9] | 3.67 | 2.8 | 0.948 | 1.06
FECNQCGAGFTQKGNLLRHIKL [46F_47E_49N_50Q_52G_53A_54G_55F_67L_, Q9UKT9] | -2.2 | -2.79 | -2.43 | -2.17
LLCNQCGFQCTQKGNLLRHIKL [46L_47L_49N_50Q_52G_53F_54Q_55C_67L_, Q9UKT9] | -2.02 | -1.96 | -2.15 | -1.68
FQCNVCGAYFTQKGNLLRHIKL [46F_47Q_49N_50V_52G_53A_54Y_55F_67L_, Q9UKT9] | -2.25 | -1.8 | -0.854 | 1.41
FICEICGHAFTQKGNLLRHIKL [46F_47I_49E_50I_52G_53H_54A_55F_67L_, Q9UKT9] | -3.32 | -2.94 | -2.31 | -1.67
FRCDQCGACFTQKGNLLRHIKL [46F_47R_49D_50Q_52G_53A_54C_55F_67L_, Q9UKT9] | -2.93 | -3.5 | -1.12 | -2.52
FHCEICGHSFTQKGNLLRHIKL [46F_47H_49E_50I_52G_53H_54S_55F_67L_, Q9UKT9] | -2.93 | -3.88 | -2.79 | -3.22
FTCNQCGHFFTQKGNLLRHIKL [46F_47T_49N_50Q_52G_53H_54F_55F_67L_, Q9UKT9] | -1.82 | -2.32 | -2.31 | -2.01
FICEICGRCFTQKGNLLRHIKL [46F_47I_49E_50I_52G_53R_54C_55F_67L_, Q9UKT9] | -2.73 | -1.99 | -0.856 | -0.602

— the supplement of paper PMC12645437, “Orthogonal IMiD-Degron Pairs Induce Selective Protein Degradation in Cells” (ACS Chemical Biology, 2025)
